PubChem BioAssay (NCI)
The panel holds about 83,000 compounds, 20% with a hit somewhere; the sample as a whole holds those more often.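 Percent growth is the endpoint: 0 to 100 indicates growth inhibition (40 means 60% inhibition), 0 means no net growth, and negative values indicate cell death.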 Activity calls are given as the source filed them. How the source made its calls: active means growth percent below 10; inactive means the rest.

Assays:
Experiment in all cases: NCI-60 one-dose screen, 48 h (100 = growth as untreated, 0 = no growth, -100 = all killed)
Conditions in all cases: 10 µM unless noted
SK-MEL-2 melanoma = tested on: SK-MEL-2 melanoma
EKVX NSCLC = tested on: EKVX NSCLC
SN12C renal = tested on: SN12C renal
UO-31 renal = tested on: UO-31 renal
TK-10 renal = tested on: TK-10 renal
ACHN renal = tested on: ACHN renal
CAKI-1 renal = tested on: CAKI-1 renal
A498 renal = tested on: A498 renal
CCRF-CEM leukemia = tested on: CCRF-CEM leukemia
MOLT-4 leukemia = tested on: MOLT-4 leukemia

Measured: growth

CCCc1c(OC(=O)c2ccccc2)nc2[nH]c(=O)sc2c1C
inactive: SK-MEL-2 melanoma 107% | EKVX NSCLC 97.9% | SN12C renal 92% | UO-31 renal 82.3% | TK-10 renal 96.1% | ACHN renal 107% | CAKI-1 renal 95.6% | A498 renal 108% | CCRF-CEM leukemia 103%

CN(C)c1ccc(C(=O)OCCCCCCl)cc1
inactive: SK-MEL-2 melanoma 94.7% | EKVX NSCLC 96.9% | SN12C renal 96% | UO-31 renal 77.8% | TK-10 renal 96.5% | ACHN renal 102% | CAKI-1 renal 89.1% | A498 renal 83.9% | CCRF-CEM leukemia 122%

COc1cc2c(c(OC)c1OC)CCC(c1cccc(C(=O)Nc3ccc(C#N)cc3)c1)O2 (stereo not drawn)
inactive: SK-MEL-2 melanoma 50.7% | EKVX NSCLC 60.1% | SN12C renal 46.6% | UO-31 renal 25% | TK-10 renal 57.6% | ACHN renal 39.8% | CAKI-1 renal 43.4% | A498 renal 50.8% | CCRF-CEM leukemia 10.5%

COc1cccc(/C=C2\COc3ccc(O)c(O)c3C2=O)c1
inactive: SK-MEL-2 melanoma 57.1% | EKVX NSCLC 60.2% | TK-10 renal 21.5% | A498 renal 111%
active: SN12C renal -54.3% | UO-31 renal -93.3% | ACHN renal -79.2% | CAKI-1 renal 0.272% | CCRF-CEM leukemia 3.04%

COC(=O)[C@]12CCC(C)(C)C[C@H]1[C@H]1/C(=N/OCCc3nn[nH]n3)C[C@@H]3[C@@]4(C)CC[C@H](OC(C)=O)C(C)(C)[C@@H]4CC[C@@]3(C)[C@]1(C)CC2
inactive: SK-MEL-2 melanoma 58.8% | EKVX NSCLC 35.6% | SN12C renal 39% | UO-31 renal 15.5% | TK-10 renal 55.6% | ACHN renal 32.8% | CAKI-1 renal 39.8% | CCRF-CEM leukemia 33.5% | MOLT-4 leukemia 27.6%
active: A498 renal -19%

Cc1ccc(NC(=O)c2sc3nc(C)c(Br)c(C)c3c2N)cc1
inactive: SK-MEL-2 melanoma 82.6% | EKVX NSCLC 61.9% | SN12C renal 70.5% | UO-31 renal 65.4% | TK-10 renal 50.7% | ACHN renal 34.5% | CAKI-1 renal 74.3% | A498 renal 76.5% | CCRF-CEM leukemia 94.7% | MOLT-4 leukemia 90%

COc1cc2nc3cc([N+](=O)[O-])ccc3c(NCCNCC(C)O)c2cc1OC (stereo not drawn)
inactive: UO-31 renal 28.6% | TK-10 renal 14.3% | CAKI-1 renal 18.6%
active: SK-MEL-2 melanoma -29.6% | EKVX NSCLC 9.5% | SN12C renal -16.2% | ACHN renal 2.74% | A498 renal -34% | CCRF-CEM leukemia -6.35%

CCCCn1c(=O)[nH]c(N)c([C@@H]2c3c([nH]c(=O)n(CCCC)c3=O)Oc3ccc4ccccc4c32)c1=O
active: UO-31 renal 3.72% | ACHN renal 2.15% | CCRF-CEM leukemia -15.9%
inactive: SK-MEL-2 melanoma 89.2% | EKVX NSCLC 84.5% | SN12C renal 81% | TK-10 renal 73.7% | CAKI-1 renal 51.5% | A498 renal 101%

O=C(NCCNc1nccc(Nc2ccc(S(=O)(=O)Nc3ccccn3)cc2)n1)c1cccc([N+](=O)[O-])c1
inactive: SK-MEL-2 melanoma 101% | EKVX NSCLC 98.6% | SN12C renal 99.9% | UO-31 renal 82.5% | TK-10 renal 100% | ACHN renal 102% | CAKI-1 renal 93.6% | A498 renal 83.6% | CCRF-CEM leukemia 101% | MOLT-4 leukemia 93.8%

COc1ccccc1CNc1c2ccccc2nc2ccccc12
inactive: SK-MEL-2 melanoma 73.5% | EKVX NSCLC 65.7% | SN12C renal 34.7% | UO-31 renal 33.7% | TK-10 renal 55.5% | ACHN renal 22.7% | CAKI-1 renal 45.7% | A498 renal 13.3% | CCRF-CEM leukemia 37.5%

c1csc(-c2ccc(CNc3c4ccccc4nc4ccccc34)cc2)c1
active: A498 renal -2.45% | CCRF-CEM leukemia 2.57% | MOLT-4 leukemia 1.96%
inactive: SK-MEL-2 melanoma 80.8% | EKVX NSCLC 59% | SN12C renal 63.2% | UO-31 renal 27.9% | TK-10 renal 65.1% | ACHN renal 58.6% | CAKI-1 renal 35.5%

CCOC(=O)c1c(NC(=O)c2ccc(Cl)cc2)sc2c(CN(C)C)c(O)ccc12
inactive: SK-MEL-2 melanoma 101% | EKVX NSCLC 93.8% | SN12C renal 83.6% | UO-31 renal 67.5% | TK-10 renal 108% | ACHN renal 50.7% | CAKI-1 renal 67.2% | A498 renal 76.3% | CCRF-CEM leukemia 62.6% | MOLT-4 leukemia 59.5%

COc1cc(-c2csc(NC(=O)c3ccc(N4CCOCC4)c(C(F)(F)F)c3)n2)cc(OC)c1OC
inactive: SK-MEL-2 melanoma 23% | EKVX NSCLC 33.7% | SN12C renal 48.9% | UO-31 renal 15.4% | TK-10 renal 64.5% | ACHN renal 21.6% | CAKI-1 renal 36.4% | A498 renal 56.7% | CCRF-CEM leukemia 14.2% | MOLT-4 leukemia 10.1%

COc1ccc(-c2cc(-c3ccc(Cl)cc3)c(C#N)c(=O)n2Cc2ccc(C(=O)Nc3ccccc3N)cc2)cc1
inactive: SK-MEL-2 melanoma 79.3% | EKVX NSCLC 82.1% | SN12C renal 79.1% | UO-31 renal 40.5% | TK-10 renal 140% | ACHN renal 96.5% | CAKI-1 renal 55.8% | A498 renal 84% | CCRF-CEM leukemia 42.6% | MOLT-4 leukemia 66.2%

COc1ccc2c(c1)N(CCO)C1=C(C(=O)OC1)C2c1cccc(F)c1 (stereo not drawn)
inactive: SK-MEL-2 melanoma 31.3% | EKVX NSCLC 38.9% | SN12C renal 45.2% | UO-31 renal 46.3% | TK-10 renal 61.2% | ACHN renal 27.6% | CAKI-1 renal 31.3% | MOLT-4 leukemia 16.3%
active: A498 renal -4.39% | CCRF-CEM leukemia 9.38%

COc1ccc(C/C(C)=C(/c2ccc(OCCN(C)C)cc2)c2ccc(OC(=O)NCc3ccccc3)cc2)cc1
inactive: SK-MEL-2 melanoma 90.5% | EKVX NSCLC 72.2% | SN12C renal 74.2% | UO-31 renal 46.4% | TK-10 renal 78.5% | ACHN renal 90.9% | CAKI-1 renal 67.1% | A498 renal 85.7% | CCRF-CEM leukemia 47.2% | MOLT-4 leukemia 37.3%

CS(=O)(=O)c1ccc(-c2cnn3ccc(-c4cccc(S(=O)(=O)C5CC5)c4)nc23)cc1
inactive: SK-MEL-2 melanoma 49.4% | EKVX NSCLC 67.4% | SN12C renal 55.3% | UO-31 renal 49.8% | TK-10 renal 45.8% | ACHN renal 54.7% | CAKI-1 renal 52.2% | A498 renal 30% | CCRF-CEM leukemia 21.3% | MOLT-4 leukemia 15.3%

CCOC(=O)c1c(C(=O)c2cn(C)c3ccc(Br)cc23)c(-c2cn(C)c3ccc(Br)cc23)n(NC(=O)OC(C)(C)C)c1C
inactive: SK-MEL-2 melanoma 57.8% [100 µM] | EKVX NSCLC 80.5% [100 µM] | SN12C renal 92% [100 µM] | UO-31 renal 58.7% [100 µM] | TK-10 renal 69.2% [100 µM] | ACHN renal 78.9% [100 µM] | CAKI-1 renal 43.9% [100 µM] | A498 renal 87.2% [100 µM] | CCRF-CEM leukemia 102% [100 µM] | MOLT-4 leukemia 99.5% [100 µM]

COC(=O)/C=C1/SC(=Nc2cccc(OC)c2)N(CCc2c[nH]c3ccc(O)cc23)C1=O
inactive: SK-MEL-2 melanoma 57.6% | EKVX NSCLC 66.9% | SN12C renal 62.3% | UO-31 renal 55.7% | TK-10 renal 117% | ACHN renal 71.8% | CAKI-1 renal 82.2% | A498 renal 64.9%
active: CCRF-CEM leukemia 4.98% | MOLT-4 leukemia -1.26%

CCCCC1=C(P(=O)(O)O)N[C@H](C(=O)O)CS1
inactive: SK-MEL-2 melanoma 103% | EKVX NSCLC 90.5% | SN12C renal 88.2% | UO-31 renal 73.5% | TK-10 renal 94.8% | ACHN renal 97.9% | CAKI-1 renal 94.1% | A498 renal 100% | CCRF-CEM leukemia 96.8% | MOLT-4 leukemia 102%

CC(C)c1ccc(Cc2cnc(NC(=O)c3cc(Br)cs3)s2)cc1
inactive: SK-MEL-2 melanoma 23.7% | EKVX NSCLC 43.9% | SN12C renal 49.7% | UO-31 renal 55% | TK-10 renal 46.7% | ACHN renal 41.6% | CAKI-1 renal 31.3% | A498 renal 18.8% | CCRF-CEM leukemia 20% | MOLT-4 leukemia 43.2%

Nc1ncnc2c1c(-c1cccc(Cl)c1)nn2CC(=O)N1CCOCC1
inactive: SK-MEL-2 melanoma 106% | EKVX NSCLC 104% | SN12C renal 100% | UO-31 renal 80.7% | TK-10 renal 97% | ACHN renal 95.6% | CAKI-1 renal 91.8% | A498 renal 118% | CCRF-CEM leukemia 102% | MOLT-4 leukemia 110%

O=[N+]([O-])c1cccc(-c2nc3cc4nc5ccccc5[nH]c4cc3n2)c1
inactive: SK-MEL-2 melanoma 93.4% | EKVX NSCLC 99.7% | SN12C renal 108% | UO-31 renal 84.4% | TK-10 renal 105% | ACHN renal 103% | CAKI-1 renal 104% | A498 renal 92.1% | CCRF-CEM leukemia 111% | MOLT-4 leukemia 92.9%

CCCOC(=O)Nc1nc2ccc(SCC(C)C)cc2s1
inactive: SK-MEL-2 melanoma 48.6% | EKVX NSCLC 52.3% | SN12C renal 44.4% | UO-31 renal 44.8% | TK-10 renal 50.4% | ACHN renal 51.9% | CAKI-1 renal 49.1% | A498 renal 40.8% | CCRF-CEM leukemia 22.9% | MOLT-4 leukemia 33.8%

O=C(O)CCCN1C(=O)/C(=C/c2cn(-c3ccccc3)nc2-c2ccc([N+](=O)[O-])cc2)SC1=S
inactive: SK-MEL-2 melanoma 77.6% | EKVX NSCLC 67% | SN12C renal 50% | UO-31 renal 40.2% | TK-10 renal 78.2% | ACHN renal 56.8% | CAKI-1 renal 65.1% | A498 renal 88.2% | CCRF-CEM leukemia 27.6% | MOLT-4 leukemia 54.5%

COc1ccc(C(O)c2cc3c(N)c(C(=O)Nc4cccc(Br)c4)sc3nc2C)cc1 (stereo not drawn)
active: A498 renal -9.2%
inactive: SK-MEL-2 melanoma 33.9% | EKVX NSCLC 46.2% | SN12C renal 12.1% | UO-31 renal 22.9% | TK-10 renal 62.9% | ACHN renal 19.8% | CAKI-1 renal 13.5% | CCRF-CEM leukemia 14.2% | MOLT-4 leukemia 15.8%
